These results are taken from PubChem BioAssay (Tox21).

The target of assay [1] is Thyrotropin receptor (Homo sapiens) (UniProt P16473). Description: qHTS assay to identify small molecule antagonists of the thyroid stimulating hormone receptor (TSHR) signaling pathway (AID 1259385; calls by dose curve; further: nearly all actives have a fitted effect of over 20% in size). A digest of the protocol:
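Antagonist mode: compound-treated TSHR-expressing HEK293 cells were stimulated with 1.5 ng/mL TSH (final) in presence of Ro20-1724 for 30 min at RT. HTRF cAMP detection after 1 h; each compound tested at 15 concentrations, triplicate.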

Assay [2] can be described thus: qHTS assay to identify small molecule agonists of the estrogen receptor alpha (ER-alpha) signaling pathway in the presence of an antagonist - cell viability counter screen (AID 1259386).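 Further: series mostly up to about 92 µM; cells exposed to compounds for 22 h at 37 °C before the viability read; nearly all actives have a fitted effect of over 30% in size.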 The essentials: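 In this counter screen, compound effects on VM7Luc4E2 viability were tested in the presence of the antagonist ICI-182,780 at 10.0nM final. Compounds were dosed at 15 concentrations, exposure lasted 22hr, and the CellTiter-Fluor signal was read.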

In assay [3] the target is Progesterone receptor (Homo sapiens) (UniProt P06401). Description: qHTS assay to identify small molecule agonists of the progesterone receptor (PR) signaling pathway (AID 1346784; calls by dose curve; further: nearly all actives have a fitted effect of over 30% in size). A digest of the protocol: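 HEK 293T PR-UAS-bla reporter cells, 2% charcoal-stripped FBS; 6 hr settle at 37C/5% CO2, compound (DMSO) 16 hr, LiveBLAzer B/G FRET substrate 2 hr RT, fluorescence intensity read.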
Chain of Progesterone receptor (Homo sapiens) (P06401 whole entry, looked up): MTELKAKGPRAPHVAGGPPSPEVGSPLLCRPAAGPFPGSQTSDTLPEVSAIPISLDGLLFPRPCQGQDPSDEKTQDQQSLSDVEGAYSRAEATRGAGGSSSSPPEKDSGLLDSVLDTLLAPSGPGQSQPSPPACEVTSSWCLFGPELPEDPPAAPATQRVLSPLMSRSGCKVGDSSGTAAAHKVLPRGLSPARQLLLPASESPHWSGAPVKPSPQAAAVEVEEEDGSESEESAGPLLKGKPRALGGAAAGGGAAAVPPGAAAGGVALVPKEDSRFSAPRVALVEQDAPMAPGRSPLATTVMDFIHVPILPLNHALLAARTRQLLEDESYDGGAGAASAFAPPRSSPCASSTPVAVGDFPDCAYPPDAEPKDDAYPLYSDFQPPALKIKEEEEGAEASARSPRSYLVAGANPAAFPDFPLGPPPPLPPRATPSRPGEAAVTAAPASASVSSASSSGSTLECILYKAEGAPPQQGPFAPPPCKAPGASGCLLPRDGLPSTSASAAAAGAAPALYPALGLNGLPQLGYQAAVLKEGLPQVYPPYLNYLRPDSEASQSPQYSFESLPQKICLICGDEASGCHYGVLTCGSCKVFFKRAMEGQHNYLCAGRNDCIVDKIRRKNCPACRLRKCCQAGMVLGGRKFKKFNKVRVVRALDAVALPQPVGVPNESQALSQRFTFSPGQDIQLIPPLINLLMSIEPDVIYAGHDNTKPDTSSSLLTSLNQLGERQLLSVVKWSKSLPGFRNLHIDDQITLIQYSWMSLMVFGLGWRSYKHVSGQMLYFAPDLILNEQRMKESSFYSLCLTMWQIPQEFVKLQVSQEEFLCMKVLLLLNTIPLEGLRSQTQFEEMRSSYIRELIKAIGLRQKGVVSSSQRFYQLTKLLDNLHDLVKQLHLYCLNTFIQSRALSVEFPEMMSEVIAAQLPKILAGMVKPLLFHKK

For assay [4] the target is unchanged. Briefly: qHTS assay to identify small molecule antagonists of the progesterone receptor (PR) signaling pathway (AID 1346795; active means well fitted inhibition curve with a large enough effect in the signal ratio in the repeat runs, not every such curve was filed as active; the % refers to the signal ratio; further: potency means the concentration at half of the fitted maximal effect). The essentials: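 Beta-lactamase reporter, HEK293T PR-UAS-bla line; 2% charcoal-stripped FBS; 6 hr pre-incubation, 37C/5% CO2. Compound + R5020 1 nM final, 16 hr. LiveBLAzer B/G FRET substrate, 2 hr RT; fluorescence intensity read.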

The nature of assay [5]: qHTS assay to identify small molecule antagonists of the progesterone receptor (PR) signaling pathway - cell viability counter screen (AID 1346798). Further: series mostly up to about 92 µM; nearly all actives have a fitted effect of over 50% in size. The essentials:
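Luminescence readout (CellTiter-Glo, 30 min, RT) of viability in PR-UAS-bla HEK293T cells exposed to compound and R5020 agonist for 16 hr at 37C, 5% CO2; run in the same wells as the beta-lactamase reporter read.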

A short description of assay [6]: qHTS assay to identify small molecule agonists of the progesterone receptor (PR) signaling pathway - cell viability counter screen (AID 1346799; calls by dose curve; further: nearly all actives have a fitted effect of over 45% in size). The essentials:
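HEK293T PR-UAS-bla, 3,000 cells/well, 2% charcoal-stripped FBS; 6 h settle, compound 16 h at 37C/5% CO2; LiveBLAzer 2 h RT, then CellTiter-Glo 30 min RT, luminescence read.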

Assay [7] can be described thus: qHTS assay to identify small molecule antagonists of the TGF-beta/Smad signaling pathway - cell viability counter screen (AID 1346824). Further: nearly all actives have a fitted effect of over 50% in size. A digest of the protocol:
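Cytotoxicity counter-screen run in the same wells as the beta-lactamase Smad reporter read: CellTiter-Glo luminescence after 30 min at room temperature. HEK 293T SBE-bla cells had 5 hr compound exposure at 37 C with TGF-beta1 (0.25 ng/mL stock).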

Assay [8] is described as follows: qHTS assay to identify small molecule agonists of the TGF-beta/Smad signaling pathway (AID 1346859; active means well fitted activation curve with a large enough effect in the signal ratio in the repeat runs, not every such curve was filed as active; the % refers to the signal ratio; further: series mostly up to about 77 µM). The essentials:
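Read-out: fluorescence at 460 and 530 nm (405 nm excitation) after a 2 hr room-temperature incubation with beta-lactamase FRET substrate. SBE-bla HEK 293T cells had been treated with test compounds for 5 hr at 37 C.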

A short description of assay [9]: Human pregnane X receptor (PXR) small molecule agonists, qHTS cell viability counter screen (AID 1346977). Further: nearly all actives have a fitted effect of over 50% in size. A digest of the protocol:
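Fluorescence read-out (CellTiter-Fluor) of viability in PXR-Luc HepG2 cells, multiplexed with the luciferase agonist read. Compounds in DMSO added after 5hr plating; 24hr total exposure at 37C, 5% CO2.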

Assay [10] in a line: Caspase-3/7 induction in HepG2 cells by small molecules, qHTS assay (AID 1346978). Further: nearly all actives have a fitted effect of over 15% in size. Further: potency means the concentration at half of the fitted maximal effect. A digest of the protocol:
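Caspase-3/7 induction was measured by Caspase-Glo 3/7 luminescence (30 min, room temperature) after a 17 hr compound exposure of wild-type HepG2 cells seeded at 2,000 per well and pre-incubated 5 hr.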

Assay [11] in a line: Caspase-3/7 induction in CHO-K1 cells by small molecules, qHTS cell viability counter screen (AID 1346979). Further: nearly all actives have a fitted effect of over 35% in size. Further: potency means the concentration at half of the fitted maximal effect. The essentials: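 CHO-K1 wt, 1,500 cells/well; 5hr pre-incubation 37C/5% CO2; compound pin transfer (DMSO); 16hr exposure; CellTiter-Fluor added, 1hr, fluorescence read.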
The nature of assay [12]: Caspase-3/7 induction in CHO-K1 cells by small molecules, qHTS assay (AID 1346980). Further: nearly all actives have a fitted effect of over 15% in size. A digest of the protocol:
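Luminescent Caspase-Glo 3/7 read (30min, room temperature) quantified apoptosis induction. Cells were wild-type CHO-K1, treated with compound for 17hr at 37 C and 5% CO2.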

Assay [13] in a line: Caspase-3/7 induction in HepG2 cells by small molecules, qHTS cell viability counter screen (AID 1346981). Further: series mostly up to about 92 µM; nearly all actives have a fitted effect of over 30% in size. The essentials:
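In this quantitative HTS counter screen, compounds delivered in DMSO were left on unmodified HepG2 cells for 16 hr at 37 C. Viability was then determined fluorometrically with CellTiter-Fluor, in parallel with caspase-3/7 induction in the same wells.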

For assay [14], the target named is Nuclear receptor subfamily 1 group I member 2 (Homo sapiens) (UniProt O75469). Description: Human pregnane X receptor (PXR) small molecule agonists, qHTS assay (AID 1346982). Further: nearly all actives have a fitted effect of over 35% in size. Further: potency means the concentration at half of the fitted maximal effect. A digest of the protocol:
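Reporter HepG2 cells expressing PXR-Luc are cultured in charcoal-stripped FBS (5%), treated with compounds for 24 hr at 37 C, and assayed by ONE-Glo luminescence after 30 min at room temperature.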

Assay [15] concerns the target Thyrotropin-releasing hormone receptor (Homo sapiens) (UniProt P34981). Briefly: qHTS assay to identify small molecule antagonists of the thyrotropin-releasing hormone receptor (TRHR) signaling pathway (AID 1346877; active means well fitted inhibition curve with a large enough effect in the repeat runs, not every such curve was filed as active; further: series mostly up to about 51 µM). A digest of the protocol:
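Kinetic fluorescence (3 min, 1 s resolution) following stimulation with TRH at 1 nM final; HEK293 cells bearing human TRHR; 5 min compound preincubation at RT; concentration-response over 15 points, triplicates.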

The target is the same in assay [16]. Briefly: qHTS assay to identify small molecule agonists of the thyrotropin-releasing hormone receptor (TRHR) signaling pathway (AID 1346891; calls by dose curve;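 further: HEK293 cells expressing TRHR with calcium dye readout; series mostly up to about 58 µM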). A digest of the protocol: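 HEK293/TRHR cells, 1500 per well, 18 h 37 °C; Ca dye 2 h 37 °C; pin-tool compound addition (agonist mode); kinetic fluorescence 3 min, 1 s reads; 15 concentrations, triplicate.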
Assay [17] in a line: qHTS assay to identify small molecule agonists of the TGF-beta/Smad signaling pathway - cell viability counter screen (AID 1346829). Further: top concentration of the series differs between compounds; nearly all actives have a fitted effect of over 45% in size. The essentials:
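SBE-bla HEK 293T cells plated overnight, compound exposure 5 hr at 37 C. Viability read in the same wells by CellTiter-Glo luminescence after 30 min at room temperature, following the beta-lactamase read.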

Assay [18] has as its target Nuclear receptor subfamily 1 group I member 2 (Rattus norvegicus) (UniProt Q9R1A7). Briefly: Rat pregnane X receptor (rPXR) activation by small molecules, qHTS assay (AID 1346983). Further: nearly all actives have a fitted effect of over 20% in size. Particulars: rPXR luciferase reporter cells, One-Glo luminescence, 24 h; max activation: stronger effect = higher value. The essentials: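 Luminescent readout (One-Glo luciferase, 30 min room temperature) followed 24 hr compound treatment at 37 C of rPXR cells plated 2,000 per well and preincubated 5hr; qHTS format with compounds delivered in DMSO.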

Assay [19] concerns the target Nuclear receptor subfamily 1 group I member 2 (Homo sapiens) (UniProt O75469). Description: CYP3A4 induction through human pregnane X receptor (PXR) by small molecules, qHTS assay (AID 1346984). Further: nearly all actives have a fitted effect of over 40% in size. Further: potency means the concentration at half of the fitted maximal effect. A digest of the protocol:
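Induction measured in HepG2-based DPX-2 cells co-expressing human PXR and a CYP3A4 promoter-driven luciferase. After a 24-hour compound exposure, cells received CYP3A4 luciferin substrate at 3uM final for 3 hours, and light output was then recorded.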

Assay [20] shares this target. Briefly: Human pregnane X receptor (PXR) activation by small molecules, qHTS assay (AID 1346985). Further: nearly all actives have a fitted effect of over 40% in size. Further: potency means the concentration at half of the fitted maximal effect. A digest of the protocol:
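DPX-2 cells (HepG2 co-transfected with a PXR response element and a CYP3A4-promoter luciferase construct) were seeded at 2,000 per well, rested 5 hr at 37C, then exposed to DMSO-dissolved compounds for 24 hr. Activation was read as luciferase luminescence.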

Several values for one entry are separate records, joined by “and”; a condition that tells them apart may be missing. Identical values can stand only once. Records with an inconclusive call do not appear. The source holds several records for some structures; these can differ, active in one and inactive in another. Activity calls are given as the source filed them. Unless noted, the call rests on the fitted dose curve; in most records, active means well fitted curve in the direction sought with a large enough effect in the repeat runs; inconclusive means weak or mixed curves; inactive means no such curve, though single readings can be large; an effect the other way counts as inactive or inconclusive.
On the % scale 0 is the no-effect control and ±100 the full control effect.

Chain of Nuclear receptor subfamily 1 group I member 2 (Homo sapiens) (O75469 whole entry, looked up): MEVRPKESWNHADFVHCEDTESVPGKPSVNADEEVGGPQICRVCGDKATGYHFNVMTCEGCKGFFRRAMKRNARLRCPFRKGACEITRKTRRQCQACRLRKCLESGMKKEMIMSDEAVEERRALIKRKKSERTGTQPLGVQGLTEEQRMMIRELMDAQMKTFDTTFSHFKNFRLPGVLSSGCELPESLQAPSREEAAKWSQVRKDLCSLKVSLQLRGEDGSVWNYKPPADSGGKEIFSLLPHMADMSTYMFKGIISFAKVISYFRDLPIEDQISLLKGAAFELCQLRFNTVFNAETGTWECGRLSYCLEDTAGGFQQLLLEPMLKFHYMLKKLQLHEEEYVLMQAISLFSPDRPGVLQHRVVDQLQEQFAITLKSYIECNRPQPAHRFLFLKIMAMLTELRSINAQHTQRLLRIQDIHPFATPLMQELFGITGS
Chain of Thyrotropin-releasing hormone receptor (Homo sapiens) (P34981 whole entry, looked up): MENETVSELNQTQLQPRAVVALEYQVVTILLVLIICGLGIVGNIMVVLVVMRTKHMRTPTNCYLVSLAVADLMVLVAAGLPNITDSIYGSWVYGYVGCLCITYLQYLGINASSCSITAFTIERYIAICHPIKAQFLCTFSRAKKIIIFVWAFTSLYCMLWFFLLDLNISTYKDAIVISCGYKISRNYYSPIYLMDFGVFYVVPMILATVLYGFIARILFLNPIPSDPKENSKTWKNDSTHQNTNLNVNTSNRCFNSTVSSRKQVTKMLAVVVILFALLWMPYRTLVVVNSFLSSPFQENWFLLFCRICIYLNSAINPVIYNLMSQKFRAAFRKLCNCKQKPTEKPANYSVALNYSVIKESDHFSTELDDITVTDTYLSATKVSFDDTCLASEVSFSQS
Chain of Nuclear receptor subfamily 1 group I member 2 (Rattus norvegicus) (Q9R1A7 whole entry, looked up): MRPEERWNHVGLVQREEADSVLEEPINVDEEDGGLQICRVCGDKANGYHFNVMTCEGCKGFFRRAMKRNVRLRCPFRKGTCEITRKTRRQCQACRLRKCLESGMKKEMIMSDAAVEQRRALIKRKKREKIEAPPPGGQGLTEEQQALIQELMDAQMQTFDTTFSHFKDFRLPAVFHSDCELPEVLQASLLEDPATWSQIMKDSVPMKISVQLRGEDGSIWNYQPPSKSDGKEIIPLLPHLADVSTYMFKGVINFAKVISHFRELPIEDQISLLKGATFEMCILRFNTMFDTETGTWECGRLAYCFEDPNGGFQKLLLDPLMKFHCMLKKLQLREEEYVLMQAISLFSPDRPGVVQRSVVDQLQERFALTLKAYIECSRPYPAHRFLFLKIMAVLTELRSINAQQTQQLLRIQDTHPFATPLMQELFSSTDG
Chain of Thyrotropin receptor (Homo sapiens) (P16473 whole entry, looked up): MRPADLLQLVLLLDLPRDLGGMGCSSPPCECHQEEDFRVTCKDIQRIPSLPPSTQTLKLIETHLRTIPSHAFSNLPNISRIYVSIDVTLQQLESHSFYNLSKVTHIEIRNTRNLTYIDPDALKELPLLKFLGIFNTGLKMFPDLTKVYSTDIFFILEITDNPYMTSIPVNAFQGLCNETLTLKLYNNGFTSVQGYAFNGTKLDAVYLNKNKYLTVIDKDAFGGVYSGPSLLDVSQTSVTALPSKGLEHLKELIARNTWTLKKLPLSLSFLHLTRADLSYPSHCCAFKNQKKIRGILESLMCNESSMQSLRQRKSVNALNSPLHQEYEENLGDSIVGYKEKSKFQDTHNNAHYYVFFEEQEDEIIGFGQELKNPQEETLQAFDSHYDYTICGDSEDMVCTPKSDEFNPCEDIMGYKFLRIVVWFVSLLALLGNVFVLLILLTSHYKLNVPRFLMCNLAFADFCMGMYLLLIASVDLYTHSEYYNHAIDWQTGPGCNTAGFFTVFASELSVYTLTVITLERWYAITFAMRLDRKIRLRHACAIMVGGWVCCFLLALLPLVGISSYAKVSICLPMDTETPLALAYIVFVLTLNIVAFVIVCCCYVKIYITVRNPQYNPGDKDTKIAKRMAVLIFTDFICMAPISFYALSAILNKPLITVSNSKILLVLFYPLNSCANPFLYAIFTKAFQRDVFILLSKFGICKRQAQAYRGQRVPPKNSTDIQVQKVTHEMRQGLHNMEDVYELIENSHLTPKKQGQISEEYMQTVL

Consider `Cc1c(N(C)C)c(=O)n(-c2ccccc2)n1C`, for which the result in assay [1], in assay [8] and in [12] was inactive. Moreover, the Potency entry in [2], in assay [3], in assay [4], in assay [5], in [6] and in [7] was “inactive” in each case. For the same molecule, the Potency result in [9], in assay [10], in [11] and in assay [13] was “inactive” each time. The Potency in [14] is 55.4 µM (active) and inactive.

Take `CCOC(=O)C(C)(C)Oc1ccc(Cl)cc1`: the molecule was classed as inactive in [1], in assay [8], in assay [15] and in assay [12]. Moreover, the Potency entry in assay [2], in [3], in assay [4], in assay [5], in assay [6] and in [7] was “inactive” throughout. In addition, the Potency entry in [16], in [9], in assay [10], in assay [11], in [13] and in assay [14] was “inactive” each time.

Take `Oc1cccc(O)c1`: the call in assay [1] and in [8] was inactive. Moreover, the Potency entry in assay [2], in assay [3], in assay [4], in assay [5], in assay [6] and in assay [7] was “inactive” each time. In addition, the Potency entry in assay [17], in assay [11], in assay [13], in assay [19] and in [20] was “inactive” each time. Moreover, the Potency was 42 µM (active) and inactive in [10]; 47.1 µM (active) and inactive in assay [14]. In addition, the max activation in assay [18] was -3.43% (inactive).

As to `CCCCCCCCCCCCCCCCCC(=O)OCC(O)CO` (stereo not drawn), the result in [1], in [8], in assay [15] and in assay [12] was inactive. In addition, the Potency entry in [2], in assay [3], in [4], in assay [5], in [6] and in assay [7] was “inactive” each time. For the same molecule, the Potency result in assay [16], in assay [9], in [10], in assay [11], in assay [13] and in assay [14] was “inactive” throughout. Moreover, the Potency result in assay [19] and in [20] was “inactive” throughout. The max activation in assay [18] was 0.317% (inactive).

`COc1cc(O)c(C(=O)c2ccccc2)cc1S(=O)(=O)O`: the molecule was called inactive in assay [1], in [8], in assay [15] and in assay [12]. Further, the Potency entry in [2], in assay [3], in assay [4], in assay [5], in [6] and in assay [7] was “inactive” throughout. Moreover, the Potency entry in assay [16], in assay [10], in assay [13], in assay [14], in assay [19] and in assay [20] was “inactive” in each case. Moreover, the Potency entry in assay [11] was “inactive and 13.3 µM (active)”. The max activation in assay [18] was -1.72% (inactive).

As to `N[C@@H](Cc1c[nH]c2ccc(O)cc12)C(=O)O`, the molecule was called inactive in assay [1], in [8], in assay [15] and in assay [12]. Also, the Potency entry in [2], in [3], in assay [4], in assay [5], in assay [6] and in assay [7] was “inactive” throughout. Also, the Potency result in assay [16], in [10], in assay [11], in assay [13], in assay [14] and in assay [20] was “inactive” in each case. In addition, the max activation in [18] was -0.341% (inactive). In assay [19], the Potency was 4.47 µM (active).

Consider `Cc1ccc(O)c(-n2nc3ccccc3n2)c1`, for which the outcome in assay [1], in assay [8] and in assay [12] was inactive. The Potency result in assay [2], in assay [3], in assay [5], in [6], in assay [7] and in [17] was “inactive” each time. Besides, the Potency entry in assay [10], in [11], in assay [13] and in assay [19] was “inactive” throughout. In addition, the Potency in assay [4] is 48.6 µM (active); in assay [14], 27.1 µM (active) and 27.3 µM (active) and 23.7 µM (active); in assay [20], 14.1 µM (active). Moreover, the max activation in [18] was -1.88% (inactive).
